In the supplement of paper PMC10849652:
Of roughly 8,800 targets only a part is listed; those with a hit were picked by preference. About 0.5% of all pairs of compound and target were hits.

Columns and labels:
Assay in all cases: log2 fold change, soluble protein after heating vs DMSO (PISA); higher = thermal stabilisation; K562 lysate, 10 uM; active = over 0.2 and 3.5 SD of the protein, either way, in both replicates (recomputed)
erlotinib = compound: C#Cc1cccc(Nc2ncnc3cc(OCCOC)c(OCCOC)cc23)c1 [erlotinib]
How it was run: (§1)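 The values are log-two fold changes in thermal stability compared with solvent controls and come from duplicates. They were obtained by TMTpro 16plex LC-MS/MS, with channel sums equalised, on the supernatant after 21,000xg for 90 min. That supernatant came from crude K562 extract at 1 mg/mL protein treated with 10 μM compound for 30 min, heated for 3 min across 48°C-58°C, pooled and brought to 0.5% NP-40 at 4°C.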

[1] = compound: C/C(=N\NC(=O)C1=CC(=CC=C1)S(=O)(=O)N2CCOCC2)/C3=C(C=CC(=C3)Cl)O
How it was run: as §1

[2] = compound: C1=CC(=CC=C1C2=NC3=C(N2)C=C(C=C3)C(=O)N)OC4=CC=C(C=C4)Cl
How it was run: as §1

[3] = compound: C1=CC2=C(C=CC(=C2)/C=C\3/C(=O)NC(=NCC4=CC=CS4)S3)N=C1
How it was run: as §1

[4] = compound: C1=CC2=NC=CN=C2C=C1/C=C/3\C(=O)NC(=O)S3
How it was run: as §1

[5] = compound: C1=CC=C(C=C1)C2=NC(=C(N2)C3=CC=NC=C3)C4=CC(=C(C=C4)Cl)O
How it was run: as §1

[6] = compound: C1=CC=C2C(=C1)C3=NNC4=CC=CC(=C43)C2=O
How it was run: as §1

[7] = compound: C1CCN(C1)C(=O)NC2=CC=CC(=C2)NC3=NC=C(C(=N3)NCCC4=CN=CN4)Br
How it was run: as §1

[8] = compound: C1CN(CCC1(CC2=CC=C(C=C2)Cl)N)C3=NC=NC4=C3C=CN4
How it was run: as §1

IRAK-1-4 Inhibitor I = compound: C1COCCN1CCN2C3=CC=CC=C3N=C2NC(=O)C4=CC(=CC=C4)[N+](=O)[O-] [IRAK-1-4 Inhibitor I]
How it was run: as §1

ibrutinib = compound: C=CC(=O)N1CCC[C@@H](n2nc(-c3ccc(Oc4ccccc4)cc3)c3c(N)ncnc32)C1 [ibrutinib]
How it was run: as §1

[9] = compound: CC(=O)c1cnc2ccc(-c3cc(Cl)c(O)c(Cl)c3)nc2c1N[C@H]1CC[C@H](CN(C)C)CC1
How it was run: as §1

ralimetinib = compound: CC(C)(C)Cn1c(N)nc2ccc(-c3[nH]c(C(C)(C)C)nc3-c3ccc(F)cc3)nc21 [ralimetinib]
How it was run: as §1

[10] = compound: CC(C)(O)CC(=O)NCCn1ccc2ncnc(Nc3ccc(Oc4cccc(C(F)(F)F)c4)c(Cl)c3)c21
How it was run: as §1

[11] = compound: CC(C)C1=C2N=C(C=C(N2N=C1)NCC3=CC=CC=C3)NCCCCCCN
How it was run: as §1

[12] = compound: CC1=C(C(CC(=O)N1)C2=CC=C(C=C2)C(F)(F)F)C(=O)NC3=C(C=C4C(=C3)C=NN4)F
How it was run: as §1

[13] = compound: CC1=C(C2=C(C=C1)C(=O)C3=CC=CC=C3N2CCCN)C
How it was run: as §1

[14] = compound: CC1=C(C=C(C=C1)NC(=O)C2=CC(=CC=C2)C(C)(C)C#N)NC3=CC4=C(C=C3)N=CN(C4=O)C
How it was run: as §1

[15] = compound: CC1=C(C=C(C=C1)NC(=O)C2=CC(=CC=C2)N(C)C)NC(=O)C3=CC=C(C=C3)O
How it was run: as §1

[16] = compound: CC1=CC=C(C=C1)SC2=C3C=C(SC3=CN=C2)C(=O)N
How it was run: as §1

Measured: log2 fold change

FIBP (UniProt O43427)
Sequence of UniProt O43427 (O43427 whole entry, looked up): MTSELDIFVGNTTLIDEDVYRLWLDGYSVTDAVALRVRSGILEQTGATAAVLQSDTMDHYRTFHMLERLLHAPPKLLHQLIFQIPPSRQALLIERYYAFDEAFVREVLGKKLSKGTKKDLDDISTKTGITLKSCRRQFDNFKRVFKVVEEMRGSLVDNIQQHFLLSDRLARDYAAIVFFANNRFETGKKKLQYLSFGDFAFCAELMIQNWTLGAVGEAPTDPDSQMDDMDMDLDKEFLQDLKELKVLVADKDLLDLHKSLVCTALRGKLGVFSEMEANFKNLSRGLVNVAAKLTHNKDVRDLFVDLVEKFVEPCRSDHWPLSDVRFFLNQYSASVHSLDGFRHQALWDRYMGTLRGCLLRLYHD
inactive: erlotinib -0.071 | [1] -0.027 | [2] 0.022 | [3] 0.067 | [4] 0.018 | [5] 0.041 | [6] 0.079 | [7] -0.064 | [8] 0.029 | IRAK-1-4 Inhibitor I 0.006 | ibrutinib 0.015 | [9] 0.02 | ralimetinib 0.032 | [10] -0.026 | [11] 0.028 | [12] 0.057 | [13] 0.036 | [14] 0.01 | [15] 0.024 | [16] 0.011

FTSJ1 (UniProt Q9UET6)
Sequence of UniProt Q9UET6 (Q9UET6 whole entry, looked up): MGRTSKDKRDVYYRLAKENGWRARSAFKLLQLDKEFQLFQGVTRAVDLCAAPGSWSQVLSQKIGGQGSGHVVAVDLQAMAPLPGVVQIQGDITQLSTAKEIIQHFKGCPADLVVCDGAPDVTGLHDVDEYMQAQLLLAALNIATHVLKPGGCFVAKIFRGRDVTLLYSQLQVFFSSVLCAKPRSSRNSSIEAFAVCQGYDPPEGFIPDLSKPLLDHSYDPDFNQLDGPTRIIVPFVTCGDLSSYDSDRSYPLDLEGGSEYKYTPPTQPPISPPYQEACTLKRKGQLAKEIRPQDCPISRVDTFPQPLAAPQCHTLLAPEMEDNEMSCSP
inactive: erlotinib -0.008 | [1] 0 | [2] 0.039 | [3] 0.005 | [4] -0.025 | [5] 0.07 | [6] 0.034 | [7] -0.007 | [8] 0.016 | IRAK-1-4 Inhibitor I 0.019 | ibrutinib 0.004 | [9] -0.006 | ralimetinib -0.03 | [10] 0.094 | [11] -0.054 | [12] 0.011 | [13] 0.069 | [14] -0.024 | [15] 0.062 | [16] 0.03

EIF3I (UniProt Q13347)
Sequence of UniProt Q13347 (Q13347 whole entry, looked up): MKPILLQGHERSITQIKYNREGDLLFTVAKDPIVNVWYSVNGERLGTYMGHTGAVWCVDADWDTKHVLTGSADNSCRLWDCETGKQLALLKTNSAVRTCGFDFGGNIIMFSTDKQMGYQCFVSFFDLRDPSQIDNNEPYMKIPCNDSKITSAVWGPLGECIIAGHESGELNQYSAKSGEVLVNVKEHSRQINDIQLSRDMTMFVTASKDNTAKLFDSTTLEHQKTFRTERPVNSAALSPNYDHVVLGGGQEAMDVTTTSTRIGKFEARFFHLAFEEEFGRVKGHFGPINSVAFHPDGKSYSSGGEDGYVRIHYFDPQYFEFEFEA
inactive: erlotinib 0.013 | [1] 0.033 | [2] -0.029 | [3] 0.001 | [4] 0.022 | [5] 0 | [6] -0.026 | [7] 0.004 | [8] -0.007 | IRAK-1-4 Inhibitor I -0.039 | ibrutinib 0.018 | [9] -0.019 | ralimetinib 0.035 | [10] 0.046 | [11] 0.032 | [12] 0.003 | [13] 0.013 | [14] 0.009 | [15] 0.056 | [16] 0.022

EBP (UniProt Q15125)
Sequence of UniProt Q15125 (Q15125 whole entry, looked up): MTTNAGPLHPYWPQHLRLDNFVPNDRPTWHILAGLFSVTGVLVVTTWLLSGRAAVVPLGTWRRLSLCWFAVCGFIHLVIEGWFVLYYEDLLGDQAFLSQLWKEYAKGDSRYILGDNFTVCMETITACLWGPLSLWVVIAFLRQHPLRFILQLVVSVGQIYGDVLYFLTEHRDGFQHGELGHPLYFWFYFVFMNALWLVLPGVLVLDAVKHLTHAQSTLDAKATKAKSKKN
inactive: erlotinib 0.055 | [1] 0.015 | [2] -0.073 | [3] -0.068 | [4] 0.01 | [5] -0.03 | [6] -0.128 | [7] 0.008 | [8] 0.047 | IRAK-1-4 Inhibitor I 0.086 | ibrutinib -0.023 | [9] 0.002 | ralimetinib 0.004 | [10] -0.022 | [11] 0.02 | [12] 0.01 | [13] -0.025 | [14] -0.016 | [15] -0.152 | [16] 0.005

DUS2 (UniProt Q9NX74)
Sequence of UniProt Q9NX74 (Q9NX74 whole entry, looked up): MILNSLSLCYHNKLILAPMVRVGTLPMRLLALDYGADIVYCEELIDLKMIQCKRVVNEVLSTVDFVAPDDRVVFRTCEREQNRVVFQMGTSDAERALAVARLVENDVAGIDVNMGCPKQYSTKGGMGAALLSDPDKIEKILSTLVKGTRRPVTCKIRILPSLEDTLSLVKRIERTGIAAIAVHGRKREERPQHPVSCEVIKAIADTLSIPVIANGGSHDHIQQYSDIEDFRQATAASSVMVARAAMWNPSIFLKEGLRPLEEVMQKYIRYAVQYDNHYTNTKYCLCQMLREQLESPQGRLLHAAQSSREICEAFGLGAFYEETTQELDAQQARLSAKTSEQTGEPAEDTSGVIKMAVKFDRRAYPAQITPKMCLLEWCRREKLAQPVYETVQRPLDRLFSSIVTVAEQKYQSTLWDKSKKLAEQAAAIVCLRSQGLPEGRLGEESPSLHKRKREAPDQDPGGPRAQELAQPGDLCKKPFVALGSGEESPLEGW
inactive: erlotinib 0.006 | [1] 0.007 | [2] 0.017 | [3] 0.057 | [4] 0.027 | [5] 0.021 | [6] 0.033 | [7] -0.016 | [8] 0.05 | IRAK-1-4 Inhibitor I -0.004 | ibrutinib 0.071 | [9] -0.036 | ralimetinib 0.026 | [10] 0.097 | [11] -0.003 | [12] -0.056 | [13] -0.029 | [14] -0.004 | [15] 0.091 | [16] 0.01

GABPB1 isoform 3 (UniProt Q06547)
Sequence of UniProt Q06547 (Q06547 whole entry, looked up): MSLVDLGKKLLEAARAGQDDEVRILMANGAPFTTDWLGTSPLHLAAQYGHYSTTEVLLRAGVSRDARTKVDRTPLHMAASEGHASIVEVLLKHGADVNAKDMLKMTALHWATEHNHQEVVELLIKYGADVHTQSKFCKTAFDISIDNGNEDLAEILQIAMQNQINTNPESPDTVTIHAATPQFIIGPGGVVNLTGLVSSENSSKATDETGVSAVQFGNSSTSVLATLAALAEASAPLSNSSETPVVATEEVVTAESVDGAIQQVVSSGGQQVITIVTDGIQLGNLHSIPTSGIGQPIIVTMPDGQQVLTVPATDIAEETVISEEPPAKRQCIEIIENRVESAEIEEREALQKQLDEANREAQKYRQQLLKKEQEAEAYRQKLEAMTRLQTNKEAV
inactive: erlotinib -0.03 | [1] -0.042 | [2] -0.051 | [3] 0.016 | [4] 0.045 | [5] -0.048 | [6] -0.035 | [7] -0.032 | [8] 0.084 | IRAK-1-4 Inhibitor I 0.078 | ibrutinib 0.085 | [9] -0.027 | ralimetinib 0.043 | [10] -0.068 | [11] 0.121 | [13] 0.099 | [14] -0.051 | [15] -0.042 | [16] 0.03

FNBP1L (UniProt Q5T0N5)
Sequence of UniProt Q5T0N5 (Q5T0N5 whole entry, looked up): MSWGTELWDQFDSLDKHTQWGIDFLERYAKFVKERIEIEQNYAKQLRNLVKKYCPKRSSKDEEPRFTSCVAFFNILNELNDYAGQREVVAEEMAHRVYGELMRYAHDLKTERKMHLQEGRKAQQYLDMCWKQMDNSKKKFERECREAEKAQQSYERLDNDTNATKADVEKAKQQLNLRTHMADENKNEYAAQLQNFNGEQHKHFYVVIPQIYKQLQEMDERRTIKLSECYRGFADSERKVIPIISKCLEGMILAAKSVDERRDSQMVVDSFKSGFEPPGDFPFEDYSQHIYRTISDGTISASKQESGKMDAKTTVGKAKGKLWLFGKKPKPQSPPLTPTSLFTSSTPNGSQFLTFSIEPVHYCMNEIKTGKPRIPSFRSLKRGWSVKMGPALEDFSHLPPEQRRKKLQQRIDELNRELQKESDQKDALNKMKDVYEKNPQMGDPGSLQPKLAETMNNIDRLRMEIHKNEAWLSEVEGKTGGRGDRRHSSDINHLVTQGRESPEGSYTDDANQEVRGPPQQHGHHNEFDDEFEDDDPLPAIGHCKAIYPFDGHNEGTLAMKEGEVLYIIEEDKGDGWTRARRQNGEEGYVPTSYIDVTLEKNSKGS
inactive: erlotinib 0.015 | [1] -0.018 | [2] 0.013 | [3] 0.031 | [4] 0.044 | [5] 0.066 | [6] 0 | [7] -0.012 | [8] -0.061 | IRAK-1-4 Inhibitor I -0.016 | ibrutinib 0.034 | [9] -0.006 | ralimetinib 0.055 | [10] -0.082 | [11] -0.003 | [12] 0 | [13] 0.066 | [14] -0.007 | [15] 0.035 | [16] 0.034

DUS3L (UniProt Q96G46)
Sequence of UniProt Q96G46 (Q96G46 whole entry, looked up): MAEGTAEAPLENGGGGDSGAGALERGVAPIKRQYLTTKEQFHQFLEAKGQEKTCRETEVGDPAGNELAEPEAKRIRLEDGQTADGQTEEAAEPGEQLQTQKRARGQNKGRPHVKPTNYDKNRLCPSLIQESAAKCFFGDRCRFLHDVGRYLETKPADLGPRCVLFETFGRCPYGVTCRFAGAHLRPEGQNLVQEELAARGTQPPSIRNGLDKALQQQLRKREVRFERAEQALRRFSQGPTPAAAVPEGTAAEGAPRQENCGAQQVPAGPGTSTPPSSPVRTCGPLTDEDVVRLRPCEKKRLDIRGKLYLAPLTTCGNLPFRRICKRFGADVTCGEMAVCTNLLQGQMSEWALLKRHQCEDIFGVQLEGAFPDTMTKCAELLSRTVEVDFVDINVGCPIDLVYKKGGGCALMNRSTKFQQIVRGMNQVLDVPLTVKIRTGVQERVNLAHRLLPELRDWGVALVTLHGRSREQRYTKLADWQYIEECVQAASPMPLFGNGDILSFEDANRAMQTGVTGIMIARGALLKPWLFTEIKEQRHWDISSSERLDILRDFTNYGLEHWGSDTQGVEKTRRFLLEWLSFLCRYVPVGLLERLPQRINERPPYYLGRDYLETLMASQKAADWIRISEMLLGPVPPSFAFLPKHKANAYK
inactive: erlotinib -0.009 | [1] -0.001 | [2] 0.048 | [3] 0.059 | [4] 0.013 | [5] 0.032 | [6] -0.013 | [7] -0.012 | [8] -0.007 | IRAK-1-4 Inhibitor I 0.017 | ibrutinib 0.012 | [9] -0.003 | ralimetinib 0.023 | [10] -0.034 | [11] -0.007 | [12] 0.004 | [13] -0.007 | [14] 0.014 | [15] 0.001 | [16] -0.003
